Laboratory results published in the supplement of paper PMC9135407.
Where “and” joins values, the source holds several entries; their conditions need not be identical. Identical values can stand only once. About 620 (11%) of roughly 5,800 compounds showed activity. The sample as a whole holds a higher share of actives than the screen did. Values without a mark were called inactive.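 Rule for the calls: active = score above a cut-off or among the top three wells of a plate; in these data no inactive exceeds 0.85.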

Test system: primary human hepatic stellate cells (donor 1)
Assay: scaled lipid accumulation score (0 = DMSO-like, 1 = nortriptyline-like); higher = stronger HSC inactivation (lipid re-accumulation), active = hit call of the paper
Details: 48 h
[1] = library stock concentration: 3.33 mM
[2] = library stock concentration: 10 mM
[3] = library stock concentration: 400 uM
[4] = library stock concentration: 2 mM
[5] = library stock concentration: 80 uM

Compound: Cc1cn(-c2cc(NC(=O)c3ccc(C)c(Nc4nccc(-c5cccnc5)n4)c3)cc(C(F)(F)F)c2)cn1 [Nilotinib (AMN-107)]
- scaled lipid accumulation score [1]: 0.438
- scaled lipid accumulation score [2]: 0.668

Compound: CNc1nccc(-c2cccnc2Oc2cc(C(=O)Nc3cccc(C(F)(F)F)c3)ccc2C)n1
- scaled lipid accumulation score [3]: ≤ -0.005
- scaled lipid accumulation score [4]: ≤ -0.005

Compound: Cc1cn(-c2cc(NC(=O)c3ccc(C)c(Nc4nccc(-c5cccnc5)n4)c3)cc(C(F)(F)F)c2)cn1 [Nilotinib (AMN107, Tasigna) (10 mM)]
- scaled lipid accumulation score [2]: 0.552

Compound: Cc1cn(-c2cc(NC(=O)c3ccc(C)c(Nc4nccc(-c5cccnc5)n4)c3)cc(C(F)(F)F)c2)cn1 [Nilotinib (AMN107, Tasigna) (0.4 mM)]
- scaled lipid accumulation score [3]: 0.053

Compound: Cc1cn(-c2cc(NC(=O)c3ccc(C)c(Nc4nccc(-c5cccnc5)n4)c3)cc(C(F)(F)F)c2)cn1 [Nilotinib (AMN107, Tasigna) (2 mM)]
- scaled lipid accumulation score [4]: ≤ -0.005

Compound: O=C(O)CCCCC1CCSS1 (racemic) [DL-.alpha.-Lipoic Acid]
- scaled lipid accumulation score (library stock concentration: 1 mM): ≤ 0

Compound: C[C@H]1C[C@H]2[C@@H]3CCC4=CC(=O)C=C[C@]4(C)[C@@]3(F)[C@@H](O)C[C@]2(C)[C@@]1(O)C(=O)COP(=O)(O)O
- scaled lipid accumulation score [2]: ≤ 0

Compound: CC[C@@H]1C(=O)N(C)c2cnc(Nc3ccc(C(=O)N[C@H]4CC[C@H](N5CCN(CC6CC6)CC5)CC4)cc3OC)nc2N1C(C)C [Volasertib] [listing 1 of 2 here]
- scaled lipid accumulation score [5]: 0.154
- scaled lipid accumulation score [3]: 0.358
- scaled lipid accumulation score [4]: 0.451

Compound: COc1cc(C(=O)NC2CCN(C)CC2)ccc1Nc1ncc2c(n1)N(C1CCCC1)CC(F)(F)C(=O)N2C
- scaled lipid accumulation score [1]: 0.271
- scaled lipid accumulation score [2]: 0.722

Compound: CC[C@@H]1C(=O)N(C)c2cnc(Nc3ccc(C(=O)N[C@H]4CC[C@H](N5CCN(CC6CC6)CC5)CC4)cc3OC)nc2N1C(C)C [Volasertib] [listing 2 of 2 here]
- scaled lipid accumulation score [2]: 1.17 (active)

Compound: COc1cc(C(=O)NC2CCN(C)CC2)ccc1Nc1ncc2c(n1)N(C1CCCC1)CCC(=O)N2C(C)C [listing 1 of 2 here]
- scaled lipid accumulation score [2]: 0.868 (active)

Compound: CC[C@@H]1C(=O)N(C)c2cnc(Nc3ccc(C(=O)N[C@H]4CC[C@H](N5CCN(CC6CC6)CC5)CC4)cc3OC)nc2N1C(C)C [Volasertib (BI 6727)]
- scaled lipid accumulation score [1]: 0.97 (active)
- scaled lipid accumulation score [2]: 0.916 (active)

Compound: CC[C@@H]1C(=O)N(C)c2cnc(Nc3ccc(C(=O)NC4CCN(C)CC4)cc3OC)nc2N1C1CCCC1 [listing 1 of 2 here]
- scaled lipid accumulation score [5]: 0.007
- scaled lipid accumulation score [3]: 0.527
- scaled lipid accumulation score [4]: 0.722 and 0.628
- scaled lipid accumulation score [1]: 0.569
- scaled lipid accumulation score [2]: 0.749 and 0.538 and 0.259

Compound: CCOc1cc(N2CCC(O)CC2)ccc1Nc1ncc2c(n1)N(C)c1ccccc1C(=O)N2C
- scaled lipid accumulation score [5]: ≤ -0.009
- scaled lipid accumulation score [3]: 0.026
- scaled lipid accumulation score [4]: ≤ -0.009
- scaled lipid accumulation score [1]: ≤ -0.009
- scaled lipid accumulation score [2]: 0.473 and 0.012

Compound: CC(C)CCN1c2nc(Nc3cc(F)c(O)c(F)c3)ncc2N(C)C(=O)C1C (stereo unspecified)
- scaled lipid accumulation score [5]: ≤ -0.001
- scaled lipid accumulation score [3]: ≤ -0.001 and ≤ -0.005
- scaled lipid accumulation score [4]: ≤ -0.001 and 0.123
- scaled lipid accumulation score [1]: ≤ 0
- scaled lipid accumulation score [2]: ≤ 0 and ≤ -0.001 and 0.36

Compound: COc1cc(C(=O)NC2CCN(C)CC2)ccc1Nc1ncc2c(n1)N(C1CCCC1)C(C)CC(=O)N2C (stereo unspecified)
- scaled lipid accumulation score [5]: ≤ 0
- scaled lipid accumulation score [3]: ≤ 0
- scaled lipid accumulation score [4]: 0.177
- scaled lipid accumulation score [2]: 0.428

Compound: COc1cc(C(=O)NC2CCN(C)CC2)ccc1Nc1ncc2c(n1)N(C1CCCC1)CCC(=O)N2C(C)C [listing 2 of 2 here]
- scaled lipid accumulation score [5]: ≤ 0
- scaled lipid accumulation score [3]: ≤ 0
- scaled lipid accumulation score [4]: 0.132

Compound: CC[C@@H]1C(=O)N(C)c2cnc(Nc3ccc(C(=O)NC4CCN(C)CC4)cc3OC)nc2N1C1CCCC1 [listing 2 of 2 here]
- scaled lipid accumulation score [3]: 1.02 (active)
